# In PubChem BioAssay AID743282 (The Scripps Research Institute Molecular Screening Center, 2014):
# Out of some 2,000 compounds screened, about 170 (8.5%) were called active. These entries were drawn from the full list. A number with no mark means an inactive call.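 How the source made its calls: active means average inhibition above the solvent-only control mean plus 3 SD (cut at about 6% in these data); inactive means the rest.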
# Assay: 535nm fluorescence optical interference, confirmation, artefact control for HGIII-sPLA2 inhibitor project, biochemical, QFRET (AID 743282);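 further: 0% = DMSO with substrate plus product and 100% = DMSO with substrate alone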
# Conditions: BODIPY FL product fluorescence interference, at 12.2 µM, active compounds read high
row,SMILES,inhibition
1,C=CCNc1scc(-c2ccccc2)[n+]1CC=C,-8.41%
2,COc1ccc(C(=O)NNC(=S)NC(=O)c2ccccc2)cc1,-1.93%
3,Cc1ccc(C2CC(c3cccc(C)c3)n3nc(N)nc3N2)cc1 (stereo not given),-10.8%
4,CCCCn1c(N)c(N(CCOC)C(=O)COc2c(C)cccc2C)c(=O)[nH]c1=O,-7.38%
5,O=C(NNC(=S)NC1CC2CCC1C2)c1ccc(Cl)cc1 (stereo not given),0.11%
6,CCCCOc1ccc(CSC(=N)N)cc1[N+](=O)[O-],-15.6%
7,CCCCCCCCCCOC(=O)C[N+](C)(C)CC1CCCCC1O (stereo not given),-19.3%
8,Cc1c(C(=O)N/N=C/c2ccccc2)[nH]c2c([N+](=O)[O-])cccc12,-10.6%
9,Cc1c(Cl)cccc1NC(=S)NCc1ccc2c(c1)OCO2,0.14%
10,CCOC(=O)NC(=O)/C(C#N)=C\c1ccccc1,-4.97%
11,Oc1ccc2ccccc2c1N=Nc1nccs1,18.1% (active)
12,O=C(COc1ccc(S(=O)(=O)NCc2ccccc2)cc1)N1CCOCC1,-4.58%
13,NC(Cc1ccccc1)c1csc(Nc2cc(Oc3ccccc3)ncn2)n1 (stereo not given),-10.4%
14,O=C(NNC(=S)Nc1ccc(Br)cc1Cl)c1ccco1,3.75%
15,NC[C@H](Cc1ccccc1)NCCc1cc(C(F)(F)F)cc(C(F)(F)F)c1,-15.8%
16,CC1=CC(C)(C)NC(=S)N1c1ccccc1,-3.33%
17,Cc1ccc(C2Nc3ccccc3C(=O)N2CCN2CCNC2=O)cc1 (stereo not given),-4.79%
18,CC(=O)/C(=N\Nc1ccc(Cl)cc1Cl)Sc1cccc2cccnc12,-6.02%
19,CC(C)=CCCC1(C)C=Cc2c(ccc3c2[nH]c2cc(O)c(C)cc23)O1 (stereo not given),8.94% (active)
20,CC(Oc1ccc2ccccc2c1)C(=O)NNC(=S)NC(=O)c1ccco1 (stereo not given),-3.72%
21,Cc1[nH]c(N)nc(=S)c1CCCNc1ccccc1,0.28%
22,CCN(CC(=O)NC1CCS(=O)(=O)C1)S(=O)(=O)c1ccccc1 (stereo not given),-0.3%

row,SMILES,inhibition
1,CC(C)c1ccc(Nc2nnc(SCC(=O)c3nnc(-c4ccccc4)o3)s2)cc1,-8.04%
2,CCOc1ccc(/C=N/NC(N)=S)cc1,-2.77%
3,CSC1=NN(c2ccccc2)CN(c2ccccc2)N1C,4.75%
4,COc1ccc(C(=O)NC(=S)NNC(=O)c2c(-c3ccccc3)noc2C)cc1,-3.7%
5,Cn1cc(Cl)c(C(=O)NNC(=S)Nc2cccc(Cl)c2)n1,0.3%
6,Cc1cccc(-n2cnc(C(=O)NNC(=S)Nc3ccccc3)c2)n1,-2.38%
7,CN(C)c1ccc(NC(=O)NC2CCCCN(Cc3ccc(Cl)cc3)C2=O)cc1 (stereo not given),-5.22%
8,Cc1ccc(S(=O)(=O)N2CCOCC2)cc1C(=O)NC(=S)N(Cc1ccccc1)C(C)C,-1.68%
9,CC(NC(=O)COC(=O)Cn1cc(C(F)(F)F)ccc1=O)c1ccccc1 (stereo not given),-1.38%
10,C#CCCCc1nc2ccccc2c(=O)n1N,-6.82%
11,Cc1sc2nc(SCC(=O)c3ccc(O)c(O)c3)n(Cc3ccco3)c(=O)c2c1C,0.57%
12,CCCCn1c(=S)[nH]c2ccccc2c1=O,-2.71%
13,COCCCNC(=O)CNC(=S)N(Cc1cc(OC)c(OC)c(OC)c1)C1CCCC1,-10.5%
14,Cc1cccc(N2CCN(c3ccc(NC(=O)/C=C\C(=O)O)cc3)CC2)c1,3.01%
15,COc1cccc(NC(C)=[N+](C)CCNS(=O)(=O)c2ccc(Cl)cc2)c1,-14.7%
16,CC(=O)Oc1ccc2c(c1)C(=O)c1ccccc1C2=O,-2.62%
17,CCOc1ccc(Br)cc1CSC(=N)N,-9.39%
18,CC(C)CC(=O)NC(=S)NNC(=O)c1cccc([N+](=O)[O-])c1,-0.46%
19,O=C(CCl)NNc1cccc(Cl)n1,113% (active)
20,O=C(NNC(=S)Nc1ccc(F)cc1)[C@H]1C[C@@H]1c1ccccc1,1.83%
21,COc1ccc2c(c1)c(=Cc1ccc(N(C)C)cc1)c1cc(-c3ccccc3)[n+](C)n12,-26.7%
22,O=C1C(=O)N(Cc2ccc(-c3ccsc3)cc2)c2ccc(OC(F)(F)F)cc21,4.49%

row,SMILES,inhibition
1,O=C(NNC(=S)NC1CCCCC1)c1ccccc1Cl,-4.68%
2,O=C(N/N=C/c1cc(Cl)cc([N+](=O)[O-])c1O)C(O)(c1ccccc1)c1ccccc1,5.59%
3,COc1cc(NS(=O)(=O)c2ccc3ccccc3c2)c2ncccc2c1,5.89%
4,CCN(Cc1ccccc1)C(=O)CN1C(=S)NC(C)(C)CC1C (stereo not given),-7.34%
5,Cc1ccc(-c2csc(NNC(=O)c3ccccc3)n2)cc1,6.07% (active)
6,Cc1cc(-c2n[nH]c(=S)n2-c2ccc(C)c(C)c2)no1,2.66%
7,Cc1cccc(C)c1NC(=O)CN1C(=O)C(C)Oc2ccccc21 (stereo not given),-4.96%
8,COc1ccc(Cl)cc1C(=O)NNC(=S)NC1CCCC1,3.94%
9,CC(C(=O)Nc1ccccc1-c1ccccc1)N1CCOCC1 (stereo not given),-7.3%
10,Cc1c(NC(=S)NCc2ccc(F)cc2)cccc1[N+](=O)[O-],-0.65%
11,C=CCn1c(C23CC4CC(CC(C4)C2)C3)n[nH]c1=S,-2.58%
12,CCc1cccc(CC)c1NC(=S)NCc1ccc2[nH]c(C)cc2c1,-0.12%
13,COc1ccc(NC(=O)C2C3C=CC(C3)C2C(=O)NCc2ccccn2)c(OC)c1 (stereo not given),-6.28%
14,Cc1nnc(Sc2nc3c(c(=O)[nH]c(=O)n3C)n2Cc2ccccc2)s1,-6.93%
15,Nc1ccc(Nc2ccccc2)cc1,1.54%
16,COc1cc(/C=N/n2c(C)n[nH]c2=S)ccc1OCc1ccccc1,-3.5%
17,COc1cc(OC)cc(C2=Cc3ccccc3C(CC(=O)c3ccco3)N2c2ccc(-c3cnc(OC)nc3)cc2)c1 (stereo not given),-14%
18,CN(C)S(=O)(=O)c1cccc(NC(=S)N/N=C/C(=O)c2ccccc2)c1,5.77%
19,C/C(=N\NC(=O)CSc1nc2ccccc2c(=O)n1-c1ccccc1C)c1cccs1,-14.6%
20,CN(CC(=O)Nc1ccc(N2CCOCC2)cc1)CC(=O)Nc1ccccc1[N+](=O)[O-],-3.73%
21,COc1ccccc1OCCn1c(SCC(N)=O)nc2ccccc21,-8.97%
22,S=C(NNC(=S)NC1CC2CCC1C2)NC1CC2C=CC1C2 (stereo not given),3.69%

row,SMILES,inhibition
1,CCOC12CC(C)(C)CC(C)(CC3=C1C(=O)CC(C)(C)C3)C2 (stereo not given),-12.7%
2,Cc1cc(-n2nc(C)cc2C)n2ncc(-c3ccccc3)c2n1,-10.6%
3,CC(C)(C)c1cc2cccnc2n1Cc1cccc(F)c1,-9.11%
4,C/C(=N/NC(=O)c1cc(Cl)ccc1O)C12CC3CC(CC(C3)C1)C2,-3.29%
5,CC(C)c1cc(C(=O)N/N=C/c2ccoc2)c(O)c(C(C)C)c1,4.05%
6,COc1ccnc(NC(=S)N2CCN(c3ncc(C(F)(F)F)cc3Cl)CC2)c1,-6.49%
7,CC[C@]1(O)C[C@@H]2CN(CCc3c([nH]c4ccccc34)[C@@](C(=O)OC)(c3cc4c(cc3OC)N(C)[C@H]3[C@@](O)(C(=O)OC)[C@H](OC(C)=O)[C@]5(CC)C=CCN6CC[C@]43[C@@H]65)C2)C1,-25%
8,Brc1ccccc1C1Nc2cccc3cccc(c23)N1,16.4% (active)
9,CCc1cc(-c2n[nH]c(=S)n2CC(C)C)cs1,-0.76%
10,CCOc1ccc2[nH]c(=S)sc2c1,-2.18%
11,CCOC(=O)C1(Cc2cccc(OC)c2)CCCN(C(=O)CCSC)C1 (stereo not given),-20.8%
12,C/C(=N\NC(=S)Nc1ccc(C)cc1)c1cc2ccccc2o1,-2.09%
13,Cc1ccc2sc(NNC(=O)c3ccc4c(c3)OCCO4)nc2c1C,3.21%
14,O=C(/C=C/c1c(Cl)cccc1Cl)NCc1ccccc1,-0.31%
15,COc1ccc(C(=O)Nc2sc(C)c(C)c2CN2CCOCC2)cc1,-13.2%
16,CC(C)(c1ccccc1)c1ccc(OCCN)cc1,-22.1%
17,Cc1cc(NCCc2c[nH]c3ccccc23)ccc1Oc1cccnc1,-3%
18,CCNC(=S)Nc1ccc(OC(F)(F)F)cc1,0.41%
19,COc1ccc(C(N)c2csc(NC(=O)Nc3cccc(C(F)(F)F)c3)n2)cc1 (stereo not given),5.13%
20,O=C(NNc1ccccn1)c1ccc(Cl)nc1,34% (active)
21,O=C(CSc1nc2ccccc2n1Cc1ccccc1)NNC(=S)Nc1ccccc1,-3.82%
22,S=c1[nH]nc(-c2ccco2)n1/N=C/c1ccccc1,-0.08%

row,SMILES,inhibition
1,Cn1c2c(c(=O)n(C)c1=O)C1c3ccccc3OCC1C(C)(C)O2 (stereo not given),-3.5%
2,COc1ccccc1OCC(=O)OCn1c(SC)nnc(C)c1=O,0.95%
3,COC(=O)C(C)n1cnc2c(nnn2-c2ccc(F)cc2)c1=O (stereo not given),-6.41%
4,O=C(Nc1cccc(F)c1)c1cc(-c2ccco2)nc2ccccc12,4.81%
5,NS(=O)(=O)c1ccc(CCNC(=O)NC2CCCCC2)cc1,-4.36%
6,CSc1ccc(NC(=O)/C=C/C(=O)O)cc1,-8.22%
7,C/C(=N\Nc1ccc(Cl)nn1)c1ccccc1O,1.8%
8,O=C(NC(=S)Nc1ncccn1)c1ccccc1Br,-4.76%
9,COCCn1c(SCC(=O)Nc2cc(OC)ccc2OC)nc2c(c1=O)SC(C)C2 (stereo not given),-17.4%
10,N=C(N)SCc1cccc2ccccc12,-8.26%
11,Cc1cccc(NC(=S)NCCN(C2CCCCC2)C2CCCC2)c1,-19.9%
12,CC(=O)NC(c1cccs1)c1cc(Br)c2cccnc2c1O (stereo not given),1.21%
13,CC(=O)c1nnn(-c2ccc(Cl)cc2C#N)c1C,-6.79%
14,O=C(OC12CC3CC(CC(C3)C1)C2)c1ccc(NCc2cc(O)ccc2O)cc1,12.9% (active)
15,Cc1ccccc1NC(=O)C1CCN(c2ncccn2)CC1,-0.85%
16,Nc1[nH]c(C(=O)c2ccccc2)c(-c2ccc(Br)cc2)c1C(=O)NC1CC1,-0.53%
17,c1ccc(C2=Nc3cccc4cccc(c34)N2)cc1,11.4% (active)
18,Cc1ccc(NC(=S)NNC(=O)CSc2nnc(SCc3ccccc3Cl)s2)cc1,0.65%
19,Nc1ccc2c(c1)C(O)c1ccc(Cl)cc1-2 (stereo not given),7% (active)
20,O=C(NN1C(=O)C2C3C=CC(C3)C2C1=O)c1ccco1 (stereo not given),-5.42%
21,NC(c1csc(NC(=O)Nc2ccccc2Oc2ccccc2)n1)c1ccccc1Cl (stereo not given),4.15%
22,N#CC1(Nc2ccc(-c3ccc(Cl)cc3)cc2)CCCC1,6.64% (active)
